# In PubChem BioAssay:
# Where “and” joins values, the source holds several entries; their conditions need not be identical. Identical values can stand only once. Calls of active or inactive are those of the source. Unless noted, no rule for the calls is given here.
# Legend:
# [1] = compounds altering circadian rhythm period length – cell-based, LOPAC library, luminescence reporter (AID 2774); conditions: circadian reporter cells, at 7 µM, actives lie on both sides;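 also: values are relative to mean of DMSO wells on each plate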
# [2] = tested on: Hepatitis C virus NS3 helicase; test: blockers of NS3h binding to ssDNA – biochemical, fluorescence polarization, LOPAC1280 library, primary screen (AID 687035; in the data active = inhibition above about 37%); conditions: Purified HCV NS3 helicase, Cy5-dT15 ssDNA binding fluorescence polarization; stronger effect = higher value; concentration not given here
# [3] = compounds altering Cy5-DNA-NS3h complex signal – biochemical, LOPAC1280, artefact control for HCV NS3 helicase inhibitor project (AID 687037); conditions: Cy5-DNA-NS3h complex fluorescence interference counterscreen
# [4] = tested on: Aerobactin synthetase IucA (Klebsiella pneumoniae); test: inhibition of K. pneumoniae IucA enzyme – biochemical, Tocris library, absorbance (AID 1345561); conditions: purified IucA enzyme assay, absorbance (OD) read-out; stronger effect = lower value;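 tested at 8 µM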;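 also: 100% = enzyme without compound and 0% = no enzyme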
# [5] = viability loss with induced miR-34 in A549 – imaging, A549 dox-inducible miR-34, nuclei and caspase counts, primary screen (AID 1347080;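 active = compounds whose cell count with miR-34 switched on is under 0.7 times the count with it off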); conditions: A549 miR-34 inducible, Hoechst nuclei count, 48 h
# [6] = blockers of cellular phospholipid synthesis – cell-based, LOPAC library, screen 4, primary screen (AID 1347384); conditions: animal cells, phospholipid biosynthesis inhibition screen; at 10 µM
# [7] = galactose survival enhancers in mitochondrial complex I cybrids – cell-based, galactose medium, ATP luminescence, primary screen (AID 1645843;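 active = z-score of at least 1.8 in each of two replicates, scored against plate mean and spread of sample wells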;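 also: positive z means more ATP and so rescue of galactose-driven cybrid death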); conditions: complex I mutant cybrid cells, 72 h, stronger effect = higher value
# [8] = compounds altering viability of human ES cells (AID 493140); conditions: human embryonic stem cell survival screen; stronger effect = higher value;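 also: cells exposed to compounds for four days before counting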
# [9] = P. berghei load reduction in hepatocytes – cell-based, HepG2, luciferase luminescence, HepG2 viability, primary screen (AID 624349; in the data active = parasite load remaining mostly below about 12%, no sharp cut-off; inactive = mostly above about 10%;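 also: 100% = mean of DMSO negative control wells on the same plate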); conditions: P. berghei liver stage in HepG2, luciferase luminescence, concentration not given here; parasite load remaining: stronger effect = lower value; viability: measured here: HepG2 viability without parasites
# [10] = MELAS cybrid and Rieske KO viability enhancers – cell-based, MELAS cybrids, Rieske KO mouse fibroblasts, CellTiter-Glo, primary screen (AID 1508586;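 active = mean z-score across replicates of 1.96 or higher in either the MELAS or the Rieske mutant cell line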;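 also: z relative to plate mean and SD of compound and empty wells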); conditions: low glucose
# [11] = chitosan synthesis blockers in C. neoformans – flow cytometry, Cibacron Brilliant Red staining (AID 1347148); conditions: Cryptococcus neoformans chitosan, stronger effect = lower value; at 10 µM unless noted;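 also: compound exposure lasted three days at 37 degrees C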
# [12] = stronger effect = lower value, cell number ratio, induced over uninduced
# [13] = measured here: relative caspase fold change +Dox/-Dox
# [14] = measured here: total cells with miR-34 induction, stronger effect = lower value
# [15] = measured here: total cells without miR-34 induction
# [16] = MELAS cybrid survival, CellTiter-Glo 48 h, stronger effect = higher value
# [17] = Rieske KO mouse fibroblast survival, CellTiter-Glo 72 h
SMILES,period change [1],inhibition [2],fluorescence ratio (interference) [3],remaining activity [4],"fold change [5, 12]","fold change [5, 13]","cell count [5, 14]","cell count [5, 15]",outcome [6],z-score [7],survival [8],parasite load remaining [9],viability [9],"z-score [10, 16]","z-score [10, 17]",fold fluorescence [11]
Nc1ncnc2c1ncn2C1CCCO1 (configuration not stated),-0.01 h (inactive),-1% (inactive),1 (inactive),110% (inactive),0.951 (inactive) and 0.846 (inactive) and 0.927 (inactive),1.64 and 1.08 and 0.781,9560 and 5440 and 8660,10100 and 6440 and 9350,inactive,0.435 (inactive) and -0.32 (inactive),,,,,,
CCn1c(=O)[nH]c2cc(Cl)c(Cl)cc21,0.01 h (inactive),-2% (inactive),1 (inactive),114% (inactive),0.936 (inactive) and 0.878 (inactive),1.34 and 0.845,8830 and 7930,9440 and 9020,inactive,0.275 (inactive) and 0.885 (inactive),,,,,,
CN(C)CCCSC(=N)N,,,,105% (inactive),0.94 (inactive) and 0.947 (inactive),0.889 and 0.696,8690 and 7530,9240 and 7950,,-0.34 (inactive),12 (inactive),63.2% (inactive),78.8%,0.388 (inactive),-0.104,
COc1ccc(CCCOC(Cn2ccnc2)c2ccc(OC)cc2)cc1 (configuration not stated),,,,113% (inactive),1.01 (inactive) and 1.05 (inactive),1.53 and 0.475 and 0.778,1590 and 4390 and 2690,1570 and 4170 and 2650,,-0.775 (inactive),,,,,,
Cc1cccc(/C=C/c2ccccc2)n1,0.01 h (inactive),0% (inactive),1 (inactive),108% (inactive),0.995 (inactive) and 0.915 (inactive),1.79 and 0.591,9190 and 8490,9240 and 9280,inactive,1.12 (inactive) and 0.09 (inactive),,,,,,
Cc1ccc(C(=O)Cn2c3c(sc2=N)CCCC3)cc1,,,,107% (inactive),,,,,,-0.225 (inactive),,,,1.05 (inactive),-0.573,5.78 [at 174.6 µM] (inactive)
CC1(C)CCC(C)(C)c2cc(C(=O)Nc3ccc(C(=O)O)cc3)ccc21,,,,,,,5520 and 7570,5900 and 8080,,1.25 (inactive),83.8 (inactive),,,,,
c1ccc(C(NCc2cccnc2)(c2ccccc2)c2ccccc2)cc1,,0% (inactive),1 (inactive),95% (inactive),1.09 (inactive) and 0.901 (inactive),1.48 and 1.53,7080 and 6130,6480 and 6800,inactive,-1.03 (inactive) and -0.695 (inactive),,,,,,
O=C(NCCNCC(O)COc1ccc(O)cc1)N1CCOCC1 (configuration not stated),-0.145 h (inactive),,,86.3% (inactive),0.933 (inactive) and 0.982 (inactive) and 0.986 (inactive),1.12 and 0.678 and 0.984,9570 and 9500 and 10300,10300 and 9670 and 10400,,1.45 (inactive) and 0.315 (inactive),3.92 (inactive),67.2% (inactive) and 53.1% (inactive),92.7% and 101%,0.558 (inactive) and 0.821 (inactive),-0.323 and 0.721,
CC(C)[C@@H]1CC[C@@H](C)C[C@@H]1P(=O)(c1ccccc1)c1ccccc1,,2% (inactive),1 (inactive),100% (inactive),0.961 (inactive) and 0.925 (inactive),0.895 and 1.06,8530 and 7980,8880 and 8620,inactive,0.1 (inactive) and -0.24 (inactive),,,,,,
c1ccc(C(NCCNC(c2ccccc2)c2ccccc2)c2ccccc2)cc1,,-4% (inactive),1 (inactive),112% (inactive),0.972 (inactive) and 0.853 (inactive),0.809 and 1.79,5830 and 5710,5990 and 6700,inactive,-1.29 (inactive) and -0.705 (inactive),,,,,,
CCCn1c(=O)c(C)cn2nc(N)nc12,,-2% (inactive),1 (inactive),123% (inactive),0.963 (inactive) and 0.912 (inactive),2.19 and 0.621,10000 and 9600,10400 and 10500,inactive,0.8 (inactive) and -0.21 (inactive),,,,,,
Cc1ccc([N+](=O)[O-])cc1S(=O)(=O)N(C)C,,0% (inactive),1 (inactive),93.4% (inactive),0.957 (inactive) and 0.856 (inactive),1.62 and 1.47,9070 and 7620,9480 and 8900,inactive,0.32 (inactive) and -0.31 (inactive),,,,,,
Clc1ccc2c(c1)N=C(N1CCNCC1)c1ccccc1N2,,-2% (inactive),1 (inactive),102% (inactive),1.02 (inactive) and 0.994 (inactive),1.15 and 0.797,7100 and 7380,6990 and 7420,inactive,-0.785 (inactive) and -0.84 (inactive),,,,,,
CN1CCc2cccc3c2[C@H]1Cc1ccc(O)c(O)c1-3,,,,113% (inactive),0.946 (inactive) and 0.949 (inactive) and 0.917 (inactive),0.839 and 1.17 and 0.734,7920 and 7790 and 8530,8370 and 8210 and 9300,,-1.04 (inactive) and -2.25 (inactive),6.58 (inactive),7.04% (inactive) and 82% (inactive) and 31.2% (inactive),42.7% and 84.6% and 138%,0.207 (inactive) and -0.194 (inactive),0.641 and 0.16,
Brc1c(Br)c(Br)c2n[nH]nc2c1Br,,-6% (inactive),1 (inactive),108% (inactive),1.03 (inactive) and 1.02 (inactive),1.41 and 1.13,10300 and 7940,9970 and 7790,inactive,-0.92 (inactive) and -0.58 (inactive),,65.4% (inactive),173%,,,
O=C(O)CCC/C=C\C[C@@H]1[C@@H](/C=C/[C@@H](O)COc2cccc(Cl)c2)[C@H](O)C[C@@H]1O,,,,110% (inactive),0.943 (inactive) and 0.93 (inactive) and 0.921 (inactive),1.66 and 1.25 and 1.86,5470 and 5960 and 8580,5810 and 6400 and 9320,,-0.155 (inactive),113 (inactive),,,,,
Oc1cc2c(cc1O)CN(C(=S)NCCc1ccc(Cl)cc1)CCC2,0.035 h (inactive),0% (inactive),1 (inactive),72.4% (inactive),,,,,inactive,-0.99 (inactive) and -1.23 (inactive),,,,,,5.63 [at 132.7 µM] (inactive)
CCCCCCC(=O)OC1CC(C)(C)NC(C)(C)C1,,-4% (inactive),0.9 (inactive),97.8% (inactive),0.999 (inactive) and 0.934 (inactive),0.562 and 1.2,9880 and 8660,9890 and 9270,inactive,0.56 (inactive) and 0.015 (inactive),,,,,,
